This is an account of results in PubChem BioAssay.

The test concerns Rat fibroblasts (CREF). Briefly: Peg3 promoter luciferase inhibitors, potency, dose response, cell-based, HeLa, CREF/GAPDH counter-screen panel (AID 624167). As to conditions: CREF/GAPDH counter-screens; run 2, dose range 1, at 100 µM (top of the series).
As usually defined, the inhibition is the relative decrease from the control value, in per cent. Turning to `Cc1ccc(-c2nc(-c3ccccn3)no2)cc1Cl`, the inhibition came out at 99.4%.

In the case of `CCCCC(=O)NC(c1ccccc1)c1ccc2cccnc2c1O` (centres undefined), the inhibition was -7.89%.

As for `CCCC(=O)NC(c1ccc(Cl)cc1)c1ccc2cccnc2c1O` (centres undefined), the inhibition is 28.1%.

As for `Cc1ccc(C(=O)Nc2cnc3ccccc3c2)cc1`, the inhibition came to 77.7%.

On to `O=C(c1ccco1)N1CCN(C(c2ccccc2Cl)c2nnnn2Cc2cccs2)CC1` (centres undefined), for which the inhibition was -17.6%.

`COC1=C(Br)C(=O)c2ncccc2C1=O`: the inhibition was found to be 97.8%.

As for `O=C(N/N=C/c1cc([N+](=O)[O-])ccc1O)c1ccc(COc2ccc3c(c2)CCC3)o1`, the inhibition was determined as 55.1%.

Consider `CN(C)c1c([N+](=O)[O-])cc(N2C(=O)C=CC2=O)cc1[N+](=O)[O-]`, for which the inhibition came to 100%.

Take `CCc1ccc(/C=C2\SC(=S)N(CCCC(=O)Nc3cc(C)on3)C2=O)cc1`: the inhibition came out at 27.4%.

In the case of `O=c1cnnc(N/N=C/c2ccccn2)[nH]1`, the inhibition came out at 51.1%.

Consider `COCCCNC(=O)c1ccc(Cn2c(=O)c3ccccc3n(Cc3ccccc3C#N)c2=O)cc1`, for which the inhibition was 38.4%.

For the compound `NC(Cc1ccc(F)cc1)c1csc(Nc2cc(Oc3ccccc3)ncn2)n1` (centres undefined), the inhibition stood at 94.1%.

Consider `CC(C)CC(=NNC(=O)c1ccncc1)c1cc(Cl)ccc1O`, for which the inhibition was determined as 81.7%.

Take `C=CCn1c(C)cc(C(=O)COc2ccc(C)nc2[N+](=O)[O-])c1C`: the inhibition stood at 46.5%.

Consider `Cc1ccc(/C=C2\SC(=S)N(CCCC(=O)Nc3ccccn3)C2=O)cc1`, for which the inhibition is -1.96%.

As for `COc1cccc2nc3c(C(=O)NCCN(C)C)cccc3cc12`, the inhibition worked out at 95.2%.

Turning to `CS(=O)(=O)c1ccc(-c2sc3ccccc3c2C#CCCO)cc1`, the inhibition is 95.7%.

As for `O=C(CNC(=O)C(c1ccccc1)c1ccccc1)N/N=C/c1ccc(O)cc1O`, the inhibition is 35.6%.

On to `CN(C)c1ccc(/C=C(\C#N)c2ccccn2)cc1`, for which the inhibition was determined as 99%.

With `CC(=O)NC(c1ccc(Cl)cc1Cl)c1ccc2cccnc2c1O` (centres undefined), the inhibition is 0.461%.

Turning to `O=C(NCCc1ccccc1)c1ccc2c(c1)OCCCO2`, the inhibition was found to be 99.5%.

Regarding `CC(C)Cc1ccc(C(C)C(N)=NCCc2ccccc2)cc1` (centres undefined), the inhibition was found to be 99.2%.

As for `CN1C/C(=C/c2ccccc2[N+](=O)[O-])C(=O)/C(=C\c2ccccc2[N+](=O)[O-])C1`, the inhibition turned out to be 95.6%.

With `O=C(O)c1ccc(N/N=C/c2ccc3c(c2)OCO3)cc1`, the inhibition amounted to 62.5%.

On to `COc1ccc(/C=C2\SC(=S)N(CCCC(=O)NNC(=O)c3ccccc3O)C2=O)cc1`, for which the inhibition is 43.3%.

On to `O=C(Nc1ccccc1C(=O)Nc1nnc(C(F)(F)F)s1)c1ccccc1`, for which the inhibition is 11.8%.

In the case of `O=C(NCCc1ccccc1)c1ccc2c(c1)OCO2`, the inhibition came to 93.7%.

Take `Cc1ccsc1/C=N/Nc1cccc(C(=O)O)c1`: the inhibition was 42.9%.

`CC(=O)c1ccc(-c2cnc3c(NC=O)cc(-c4ccccc4Oc4ccccc4)cn23)cc1`: the inhibition worked out at 94.9%.

`O=C(Nc1nc2cc3c(cc2s1)OCO3)C1=COCCO1`: the inhibition is 94%.

For `CCCC(=O)NC(c1ccccc1)c1ccc2cccnc2c1O` (centres undefined), the inhibition is 44.9%.

On to `OCCNc1c2ccccc2nc2ccccc12`, for which the inhibition was 94.8%.

Regarding `COc1ccccc1C(=O)Nc1nc2ccccc2[nH]1`, the inhibition stood at 99.5%.

With `COc1ccc(S(=O)(=O)/N=C2\C=C(Nc3ccc(O)cc3)C(=O)c3ccccc32)cc1`, the inhibition came out at 97.4%.

For the compound `Oc1[nH]c2ccc(Br)cc2c1N=NC(=S)N1CCOCC1`, the inhibition was 99.1%.

Regarding `CCCC(=O)NC(c1ccc(C)cc1)c1ccc2cccnc2c1O` (centres undefined), the inhibition is 23.3%.

Take `O=c1cc(-c2ccc(O)cc2)oc2ccc3ccccc3c12`: the inhibition was 97.1%.

As for `CCn1nc(C)cc1-c1nnc(Sc2ncc([N+](=O)[O-])s2)n1C`, the inhibition turned out to be 98.8%.

In the case of `Clc1ccccc1/C=C/c1nc(-c2ccccn2)no1`, the inhibition was 76.1%.
